“And” between values parts separate entries of the source, which are not always exact repeats. Equal values may be shown once. Records with an inconclusive call do not appear. More than one record can exist for a structure, and the calls need not agree. The source made the active and inactive calls. Rule for the calls: active = hit-call score of the fitted dose curve at least 0.9, where 1 is the maximum; inconclusive = response in the unintended direction; inactive = score below 0.9.
Columns and labels:
[1] = target: bovine Estrogen Receptor (ER), ESR1 (gene 407238) (UniProt P49884); assay: NVS_NR_bER: NovaScreen (NVS) Nuclear Receptor Binding Assay for bovine Estrogen Receptor (ER) (AID 2283345);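 note: actives lower the bound radioligand count which means they displace the ER ligand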
Sequence of bovine Estrogen Receptor (ER), ESR1 (gene 407238) (P49884 whole entry, looked up): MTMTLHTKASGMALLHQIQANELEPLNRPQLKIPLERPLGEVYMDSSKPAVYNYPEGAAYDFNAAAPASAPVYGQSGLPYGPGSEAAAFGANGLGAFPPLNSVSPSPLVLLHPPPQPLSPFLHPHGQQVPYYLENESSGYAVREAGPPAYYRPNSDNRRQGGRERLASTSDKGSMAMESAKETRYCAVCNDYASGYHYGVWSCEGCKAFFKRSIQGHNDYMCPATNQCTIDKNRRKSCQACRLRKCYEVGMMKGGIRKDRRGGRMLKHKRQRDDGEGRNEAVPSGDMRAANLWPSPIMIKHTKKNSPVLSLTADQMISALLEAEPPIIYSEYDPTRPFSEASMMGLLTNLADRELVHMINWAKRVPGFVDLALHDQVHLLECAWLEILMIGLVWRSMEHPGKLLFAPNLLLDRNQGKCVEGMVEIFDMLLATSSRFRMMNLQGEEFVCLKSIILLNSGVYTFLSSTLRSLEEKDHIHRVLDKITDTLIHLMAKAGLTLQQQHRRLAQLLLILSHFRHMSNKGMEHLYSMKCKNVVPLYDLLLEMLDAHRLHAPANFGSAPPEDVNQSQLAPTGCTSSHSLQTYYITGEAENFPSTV
Summary of the method: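 Displacement of a radioligand from estrogen receptor in bovine uterine membrane preparations; scintillation signal taken at 18 hours, DMSO as baseline. Single-concentration duplicates (25 uM) preceded concentration-response follow-up of actives.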

[2] = target: chimpanzee Androgen Receptor (AR), AR (gene 747460) (UniProt O97775); assay: NVS_NR_cAR: NovaScreen (NVS) Nuclear Receptor Binding Assay for chimpanzee Androgen Receptor (AR) (AID 2283346);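 note: radioligand displacement from AR measured by scintillation counting in a cell-free assay; a loss of bound radioligand signal versus DMSO counts as binding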
Sequence of chimpanzee Androgen Receptor (AR), AR (gene 747460) (O97775 whole entry, looked up): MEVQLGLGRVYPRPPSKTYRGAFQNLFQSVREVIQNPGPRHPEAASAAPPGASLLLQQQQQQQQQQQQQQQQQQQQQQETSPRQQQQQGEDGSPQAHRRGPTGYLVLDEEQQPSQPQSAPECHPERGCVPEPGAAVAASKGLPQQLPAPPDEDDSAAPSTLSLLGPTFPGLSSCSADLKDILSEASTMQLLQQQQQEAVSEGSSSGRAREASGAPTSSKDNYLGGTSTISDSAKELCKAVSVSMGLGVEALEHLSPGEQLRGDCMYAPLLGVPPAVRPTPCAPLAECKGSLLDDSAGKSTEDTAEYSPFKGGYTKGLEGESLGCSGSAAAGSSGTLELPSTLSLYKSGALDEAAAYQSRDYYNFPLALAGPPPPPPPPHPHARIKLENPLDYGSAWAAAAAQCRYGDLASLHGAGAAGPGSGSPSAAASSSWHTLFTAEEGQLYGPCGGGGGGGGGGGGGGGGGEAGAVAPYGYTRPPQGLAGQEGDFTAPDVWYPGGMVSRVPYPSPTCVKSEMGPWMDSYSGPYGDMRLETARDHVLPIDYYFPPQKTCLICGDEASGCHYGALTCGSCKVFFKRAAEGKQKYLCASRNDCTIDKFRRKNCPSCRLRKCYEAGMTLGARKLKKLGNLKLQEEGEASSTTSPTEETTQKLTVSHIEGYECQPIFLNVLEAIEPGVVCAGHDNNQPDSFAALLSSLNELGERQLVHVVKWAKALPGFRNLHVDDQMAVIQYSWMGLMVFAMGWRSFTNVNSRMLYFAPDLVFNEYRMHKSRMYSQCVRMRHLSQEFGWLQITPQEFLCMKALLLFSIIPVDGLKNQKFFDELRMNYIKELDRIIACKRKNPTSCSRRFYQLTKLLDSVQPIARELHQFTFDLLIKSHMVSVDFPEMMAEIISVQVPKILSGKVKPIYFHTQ
Summary of the method: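 Cell-free competition binding with insect-cell (Sf9/Sf21) extracted chimpanzee AR; scintillation signal from lysate at 72 h. Screened in duplicate at 25 uM, then concentration-response for actives; fitting relative to DMSO.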

[3] = target: Estrogen receptor (Homo sapiens) (UniProt P03372); assay: NVS_NR_hER: NovaScreen (NVS) Nuclear Receptor Binding Assay for human Estrogen Receptor (ER) (AID 2283348)
Sequence of Estrogen receptor (Homo sapiens) (P03372 whole entry, looked up, the tested form may be a part): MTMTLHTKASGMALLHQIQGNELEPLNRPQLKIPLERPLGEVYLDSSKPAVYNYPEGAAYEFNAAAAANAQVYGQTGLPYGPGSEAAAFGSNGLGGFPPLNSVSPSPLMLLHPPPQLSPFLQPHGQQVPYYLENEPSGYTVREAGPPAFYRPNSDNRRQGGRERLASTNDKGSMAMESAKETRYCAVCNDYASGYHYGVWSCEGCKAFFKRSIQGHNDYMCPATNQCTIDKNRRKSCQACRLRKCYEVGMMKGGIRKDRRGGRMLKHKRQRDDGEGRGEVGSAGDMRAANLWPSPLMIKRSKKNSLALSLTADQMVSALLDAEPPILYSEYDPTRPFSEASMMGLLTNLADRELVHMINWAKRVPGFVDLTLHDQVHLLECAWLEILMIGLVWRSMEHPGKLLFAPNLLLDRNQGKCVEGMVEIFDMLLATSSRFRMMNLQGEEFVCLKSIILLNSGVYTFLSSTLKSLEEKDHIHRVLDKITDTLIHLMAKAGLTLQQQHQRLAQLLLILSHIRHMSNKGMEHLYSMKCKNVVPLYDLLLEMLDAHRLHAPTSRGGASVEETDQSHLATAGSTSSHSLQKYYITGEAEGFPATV
Summary of the method: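 Cell-free MCF7-derived ER preparation, specific radioligand displaced by test compound, read by scintillation counting 18 h post-dosing. Duplicate single-point 25 uM screen, then concentration-response confirmation; DMSO baseline.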

[4] = target: Estrogen receptor (Homo sapiens) (UniProt P03372); assay: OT_ER_ERaERa_1440: Odyssey Thera (OT) 24-hour HEK293T Protein-Complementation Assay for Estrogen Receptor-alpha/-alpha Homodimer (AID 2283349);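 note: hits raise fluorescence above DMSO for agonists and antagonists alike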
Summary of the method: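 HEK293T, stable ERα LBD (aa 310-547) homodimer PCA; 24 h compound exposure; mean fluorescence intensity (nuclear for agonists, nuclear plus cytoplasmic for antagonists) vs vehicle; positive fitting direction, DMSO baseline.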

[5] = target: Estrogen receptor (Homo sapiens) + Estrogen receptor beta (Homo sapiens) (UniProt P03372+Q92731); assay: OT_ER_ERaERb_0480: Odyssey Thera (OT) 8-hour HEK293T Protein-Complementation Assay for Estrogen Receptor-alpha/-beta Heterodimer (AID 2283352)
Sequence of Estrogen receptor (Homo sapiens) + Estrogen receptor beta (Homo sapiens) (P03372 whole entry, looked up): as the sequence (P03372 whole entry, looked up, the tested form may be a part) above
Sequence of Estrogen receptor (Homo sapiens) + Estrogen receptor beta (Homo sapiens) (Q92731 whole entry, looked up): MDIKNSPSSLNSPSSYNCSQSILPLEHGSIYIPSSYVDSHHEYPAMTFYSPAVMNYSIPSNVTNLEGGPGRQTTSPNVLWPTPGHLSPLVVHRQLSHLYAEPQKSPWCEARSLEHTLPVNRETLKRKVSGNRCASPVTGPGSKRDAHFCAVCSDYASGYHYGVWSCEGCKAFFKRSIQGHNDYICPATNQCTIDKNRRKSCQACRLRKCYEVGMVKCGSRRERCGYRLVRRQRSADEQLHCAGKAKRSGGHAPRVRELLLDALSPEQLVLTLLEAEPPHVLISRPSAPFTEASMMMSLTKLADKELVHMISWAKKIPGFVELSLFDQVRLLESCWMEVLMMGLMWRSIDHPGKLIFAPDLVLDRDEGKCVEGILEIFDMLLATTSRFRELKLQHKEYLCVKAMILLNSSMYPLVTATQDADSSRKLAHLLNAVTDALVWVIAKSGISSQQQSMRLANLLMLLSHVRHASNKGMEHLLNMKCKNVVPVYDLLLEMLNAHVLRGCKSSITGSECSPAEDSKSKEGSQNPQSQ
Summary of the method: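 Compound added to HEK293T cells carrying split-reporter-tagged ER-alpha and ER-beta LBDs, incubated 8 hours, then imaged by laser scanning cytometer. Signal rise in nucleus, or nucleus and cytoplasm, over vehicle was fitted in the positive direction.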

[6] = target: Estrogen receptor (Homo sapiens) (UniProt P03372); assay: OT_ER_ERaERa_0480: Odyssey Thera (OT) 8-hour HEK293T Protein-Complementation Assay for Estrogen Receptor-alpha/-alpha Homodimer (AID 2283351);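 note: rise in fluorescence from reassembled reporter fragments on ERα LBD homodimer in nucleus or whole cell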
Summary of the method: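 Measures ERα LBD (aa 310-547) homodimer complementation in stably transfected HEK293T at 8 h post-dose, with fluorescence intensity quantified on a laser scanning cytometer relative to DMSO controls.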

NCBI gene 100848466 = assay: NVS_NR_bPR: NovaScreen (NVS) Nuclear Receptor Binding Assay for bovine Progextron Receptor (PR) (AID 2283343);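 note: actives lower bound radioligand signal below DMSO meaning displacement of the label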
Summary of the method: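 Competitive radioligand binding with membranes from bovine uterus, scintillation read-out at 18 h post-dose. Compounds first tested in duplicate at 25 uM, then actives in concentration series; loss-of-signal relative to DMSO.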

[7] = target: human Constitutive Androstane Receptor (CAR), NR1I3 (gene 9970) (UniProt Q14994); assay: NVS_NR_hCAR_Antagonist: NovaScreen (NVS) Nuclear Receptor Binding Assay for human Constitutive Androstane Receptor Antagonism (CAR) (AID 2283344)
Sequence of human Constitutive Androstane Receptor (CAR), NR1I3 (gene 9970) (Q14994 whole entry, looked up): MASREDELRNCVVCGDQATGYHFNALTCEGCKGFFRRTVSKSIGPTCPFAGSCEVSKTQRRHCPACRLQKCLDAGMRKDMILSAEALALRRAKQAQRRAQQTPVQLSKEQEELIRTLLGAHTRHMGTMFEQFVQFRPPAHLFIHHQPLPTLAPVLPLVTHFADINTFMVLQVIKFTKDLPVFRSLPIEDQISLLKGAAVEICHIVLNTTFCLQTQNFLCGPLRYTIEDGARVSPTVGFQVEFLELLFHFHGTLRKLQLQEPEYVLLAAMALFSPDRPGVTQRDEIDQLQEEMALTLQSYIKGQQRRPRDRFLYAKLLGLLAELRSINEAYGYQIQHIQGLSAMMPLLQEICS
Summary of the method: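 Single 25 uM duplicate primary screen, with concentration-series follow-up on actives. Cell-free binding format run in antagonist mode, TR-FRET signal taken 1 h post-dose; activity is signal loss relative to DMSO.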

[8] = target: Androgen Receptor/SRC-1 Co-activator, AR (gene 367) (UniProt P10275); assay: OT_AR_ARSRC1_0960: Odyssey Thera (OT) 16-hour HEK293T Protein-Complementation Assay for Androgen Receptor/SRC-1 Co-activator (AID 2283353);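 note: actives raise the signal above DMSO so potency reflects increased AR and SRC-1 complex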
Sequence of Androgen Receptor/SRC-1 Co-activator, AR (gene 367) (P10275 whole entry, looked up, the tested form may be a part): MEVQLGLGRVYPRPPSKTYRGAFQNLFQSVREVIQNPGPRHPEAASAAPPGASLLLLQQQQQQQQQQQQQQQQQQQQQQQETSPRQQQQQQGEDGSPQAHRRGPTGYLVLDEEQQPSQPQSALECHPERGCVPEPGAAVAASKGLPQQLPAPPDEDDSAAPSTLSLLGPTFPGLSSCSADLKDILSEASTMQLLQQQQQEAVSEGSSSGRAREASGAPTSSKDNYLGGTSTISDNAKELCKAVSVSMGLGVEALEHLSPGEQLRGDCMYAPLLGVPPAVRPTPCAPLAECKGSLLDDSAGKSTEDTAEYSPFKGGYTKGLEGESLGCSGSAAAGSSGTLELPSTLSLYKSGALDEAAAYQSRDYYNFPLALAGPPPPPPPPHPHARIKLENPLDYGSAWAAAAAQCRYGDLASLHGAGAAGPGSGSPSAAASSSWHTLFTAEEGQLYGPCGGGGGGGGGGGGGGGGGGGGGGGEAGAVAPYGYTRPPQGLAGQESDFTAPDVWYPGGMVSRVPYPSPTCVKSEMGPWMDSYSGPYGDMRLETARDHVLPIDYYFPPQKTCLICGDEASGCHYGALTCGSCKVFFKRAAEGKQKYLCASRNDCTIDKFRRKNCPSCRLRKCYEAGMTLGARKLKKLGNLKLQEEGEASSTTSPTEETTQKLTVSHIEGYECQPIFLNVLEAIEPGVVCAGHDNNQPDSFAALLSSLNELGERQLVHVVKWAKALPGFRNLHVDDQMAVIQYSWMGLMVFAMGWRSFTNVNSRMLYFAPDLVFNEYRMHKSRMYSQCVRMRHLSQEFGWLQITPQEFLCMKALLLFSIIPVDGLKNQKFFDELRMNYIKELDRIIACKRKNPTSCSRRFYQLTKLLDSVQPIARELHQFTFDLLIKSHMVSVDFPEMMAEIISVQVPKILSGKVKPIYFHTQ
Summary of the method: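 Sixteen-hour cell assay: Venus halves fused to AR and SRC-1 in HEK293T report binding. Images at 488/635 nm give an N/C ratio in the 488 nm channel over ≥400 cells, analysed as signal increase over DMSO.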

[9] = target: Androgen Receptor/SRC-1 Co-activator, AR (gene 367) (UniProt P10275); assay: OT_AR_ARSRC1_0480: Odyssey Thera (OT) 8-hour HEK293T Protein-Complementation Assay for Androgen Receptor/SRC-1 Co-activator (AID 2283354);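 note: hits raise the complementation signal above DMSO so AC50 marks enhancers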
Summary of the method: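 Reconstituted split-Venus YFP signal from AR–SRC-1 interaction, read by imaging 8 h post-dose in stable HEK293T lines. The 488 nm nucleus-to-cytoplasm ratio (≥400 cells/image) was fitted upward against DMSO.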

Question: How did the outcome [1] turn out when `CC(=O)CC(=O)N(C)C` was run?
Answer: inactive

Question: And the outcome [2]?
Answer: inactive

Question: And the outcome [3]?
Answer: inactive

Question: And the outcome [4]?
Answer: inactive

Question: And the outcome [5]?
Answer: inactive

Question: `O=C(Nc1cccc(Cl)c1)OCC#CCCl` was tested. Which outcome [1] did it give?
Answer: inactive

Question: What about the outcome [3] of the same compound?
Answer: inactive

Question: Which outcome [1] does the source give for `C[C@H](CCC(=O)O)[C@H]1CC[C@H]2[C@@H]3CC[C@@H]4C[C@H](O)CC[C@]4(C)[C@H]3CC[C@]12C` here?
Answer: inactive

Question: Which results are given for `O=C1OC2(c3ccc(O)cc3Oc3cc(O)ccc32)c2ccccc21`?
Answer: AC50 [1]: 15.8 µM (active); AC50 [2]: 13.5 µM (active); outcome [2]: inactive; AC50 [3]: 9.78 µM (active); outcome [3]: inactive; outcome [4]: inactive; outcome [6]: inactive

Question: Which results are given for `CCC(=O)OC(C)(C)C1CC=C(C)CC1` (stereo unspecified)?
Answer: outcome [1]: inactive; outcome [3]: inactive; outcome [4]: inactive; outcome [6]: inactive; outcome [5]: inactive

Question: What does the source list for `O=S1(=O)CC(Cl)(Cl)C(Cl)(Cl)C1`?
Answer: outcome [1]: inactive; AC50 [3]: 18.5 µM (active)

Question: Which outcome [1] does the source give for `COc1ccccc1O` here?
Answer: inactive

Question: And the outcome [3]?
Answer: inactive

Question: What about the outcome [4] of the same compound?
Answer: inactive

Question: What does the source list for `C=CC(=O)OCC(CO)(COC(=O)C=C)COC(=O)C=C`?
Answer: outcome [1]: inactive; outcome [3]: inactive

Question: `CC/C=C\CCOC(C)OCC` (stereo unspecified) was tested. Which outcome [1] did it give?
Answer: inactive

Question: And the outcome [3]?
Answer: inactive

Question: How did the outcome [1] turn out when `CN(C)CCC=C1c2ccccc2CCc2ccccc21` was run?
Answer: inactive

Question: What about the outcome [3] of the same compound?
Answer: inactive

Question: Which results are given for `C[C@]12CC[C@@H]3c4ccc(O)cc4CC[C@H]3[C@@H]1CC[C@@H]2O`?
Answer: AC50 (NCBI gene 100848466): 0.00898 µM (active); outcome [7]: inactive

Question: With `O=c1cc(-c2ccc(O)cc2)oc2cc(O)cc(O)c12` as the compound, how does the AC50 [2] read?
Answer: 12.9 µM (active)

Question: For `C#C[C@]1(O)CC[C@H]2[C@@H]3CCc4cc(O)ccc4[C@H]3CC[C@@]21C`, which AC50 (NCBI gene 100848466) is on record?
Answer: 0.051 µM (active)

Question: And the AC50 [2]?
Answer: 966 nM (active) and 80.5 nM (active)

Question: `CC(C)(CO)CO` was tested. Which outcome [1] did it give?
Answer: inactive

Question: What about the outcome [4] of the same compound?
Answer: inactive

Question: What about the outcome [6] of the same compound?
Answer: inactive

Question: And the outcome [5]?
Answer: inactive

Question: And the outcome [8]?
Answer: inactive

Question: What about the outcome [9] of the same compound?
Answer: inactive

Question: Which results are given for `Cc1cccc(O)c1`?
Answer: outcome [1]: inactive; outcome [3]: inactive; outcome [4]: inactive; outcome [5]: inactive

Reference: PubChem BioAssay (EPA / NIEHS)
